{
  "source": "PubChem BioAssay (NCI)",
  "key": {"[1]": {"experiment": "NCI Yeast Anticancer Drug Screen. Data for the rad50 strain (AID 155);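 also: 0% = growth of vehicle-only cultures of the same strain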", "conditions": "S. cerevisiae rad50 strain growth inhibition, stronger effect = higher value", "how_it_was_run": "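Yeast carrying a defined DNA repair defect were exposed to test compounds, and growth was compared with vehicle-treated controls to give percent inhibition.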"}, "[2]": {"experiment": "NCI Yeast Anticancer Drug Screen. Data for the mec2-1 strain (AID 157)", "conditions": "S. cerevisiae mec2-1 strain, stronger effect = higher value", "how_it_was_run": "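Each compound was tested on mec2-1 yeast, a strain altered in DNA damage repair or cell cycle control. Growth inhibition is reported relative to vehicle.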"}, "[3]": {"experiment": "NCI Yeast Anticancer Drug Screen. Data for the sgs1 mgt1 strain (AID 161);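 also: 0% = growth of cultures given vehicle only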", "conditions": "S. cerevisiae sgs1 mgt1 strain, stronger effect = higher value", "how_it_was_run": "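Test agents were incubated with a DNA-repair-mutant yeast strain. Growth was then read and compared against vehicle-treated controls.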"}, "[4]": {"experiment": "NCI Yeast Anticancer Drug Screen. Data for the cln2 rad14 strain (AID 165);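 also: 0% = growth equal to vehicle treated cultures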", "conditions": "S. cerevisiae cln2 rad14 strain, stronger effect = higher value", "how_it_was_run": "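Test compounds were added to cln2 rad14 yeast cultures; inhibition of growth was then determined by comparison with vehicle treatment.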"}, "[5]": {"experiment": "NCI Yeast Anticancer Drug Screen. Data for the bub3 strain (AID 167)", "conditions": "S. cerevisiae bub3 mutant strain, stronger effect = higher value", "how_it_was_run": "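Compounds were applied to a genetically altered yeast strain carrying a cell-cycle control defect. Growth inhibition was scored against vehicle-treated controls.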"}, "[6]": {"experiment": "NCI Yeast Anticancer Drug Screen. Data for the mlh1 rad18 strain (AID 175)", "conditions": "S. cerevisiae mlh1 rad18 strain growth inhibition, stronger effect = higher value", "how_it_was_run": "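Inhibition values reflect reduced growth of mutant yeast versus vehicle-treated controls following compound exposure; the mutations affect DNA damage repair.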"}, "[7]": {"conditions": "at 5.0 µM (retest, dose inferred, filed as 0.5)"}, "[8]": {"conditions": "at 50.0 µM (retest, dose inferred, filed as 5.0)"}},
  "note": "This is part of a sample that, as a whole, favours compounds with a hit. Of some 79,000 tested, about 15% had one in any assay. Values without a mark were called inactive. The source made the active and inactive calls. Rule as the data show it: active = growth inhibition above about 70%; inactive = the rest.",
  "data": [
    {"smiles": "Cc1cc(Cc2ccccc2Cl)ccc1O", "values": [
      {"measurement": "growth inhibition", "setting": "[1]; [7]", "value": -3, "unit": "%"},
      {"measurement": "growth inhibition", "setting": "[1]; [8]", "value": "99% (active)"},
      {"measurement": "growth inhibition", "setting": "[1]; at 50.0 µM", "value": "99.2% (active)"},
      {"measurement": "growth inhibition", "setting": "[2]; [7]", "value": -9, "unit": "%"},
      {"measurement": "growth inhibition", "setting": "[2]; [8]", "value": "100% (active)"},
      {"measurement": "growth inhibition", "setting": "[2]; at 50.0 µM", "value": "99.6% (active)"},
      {"measurement": "growth inhibition", "setting": "[3]; [7]", "value": -3, "unit": "%"},
      {"measurement": "growth inhibition", "setting": "[3]; [8]", "value": "99% (active)"},
      {"measurement": "growth inhibition", "setting": "[3]; at 50.0 µM", "value": "99.5% (active)"},
      {"measurement": "growth inhibition", "setting": "[4]; [7]", "value": -17, "unit": "%"},
      {"measurement": "growth inhibition", "setting": "[4]; [8]", "value": "99% (active)"},
      {"measurement": "growth inhibition", "setting": "[4]; at 50.0 µM", "value": "99% (active)"},
      {"measurement": "growth inhibition", "setting": "[5]; [7]", "value": -6, "unit": "%"},
      {"measurement": "growth inhibition", "setting": "[5]; [8]", "value": "98% (active)"},
      {"measurement": "growth inhibition", "setting": "[5]; at 50.0 µM", "value": "99.4% (active)"},
      {"measurement": "growth inhibition", "setting": "[6]; [7]", "value": -4, "unit": "%"},
      {"measurement": "growth inhibition", "setting": "[6]; [8]", "value": "100% (active)"},
      {"measurement": "growth inhibition", "setting": "[6]; at 50.0 µM", "value": "95.5% (active)"}
    ]},
    {"smiles": "O=C(/C(=C/c1ccc2c(c1)OCO2)c1ccccc1)c1ccc(OCCN2CCCC2)cc1", "values": [
      {"measurement": "growth inhibition", "setting": "[1]; [7]", "value": -2, "unit": "%"},
      {"measurement": "growth inhibition", "setting": "[1]; [8]", "value": -4, "unit": "%"},
      {"measurement": "growth inhibition", "setting": "[1]; at 50.0 µM", "value": 34.9, "unit": "%"},
      {"measurement": "growth inhibition", "setting": "[2]; [7]", "value": 3, "unit": "%"},
      {"measurement": "growth inhibition", "setting": "[2]; [8]", "value": -8, "unit": "%"},
      {"measurement": "growth inhibition", "setting": "[2]; at 50.0 µM", "value": 58.5, "unit": "%"},
      {"measurement": "growth inhibition", "setting": "[3]; [7]", "value": -3, "unit": "%"},
      {"measurement": "growth inhibition", "setting": "[3]; [8]", "value": -16, "unit": "%"},
      {"measurement": "growth inhibition", "setting": "[3]; at 50.0 µM", "value": 31.1, "unit": "%"},
      {"measurement": "growth inhibition", "setting": "[4]; [7]", "value": -2, "unit": "%"},
      {"measurement": "growth inhibition", "setting": "[4]; [8]", "value": -8, "unit": "%"},
      {"measurement": "growth inhibition", "setting": "[4]; at 50.0 µM", "value": 12.8, "unit": "%"},
      {"measurement": "growth inhibition", "setting": "[5]; [7]", "value": -7, "unit": "%"},
      {"measurement": "growth inhibition", "setting": "[5]; [8]", "value": -1, "unit": "%"},
      {"measurement": "growth inhibition", "setting": "[5]; at 50.0 µM", "value": 3.45, "unit": "%"},
      {"measurement": "growth inhibition", "setting": "[6]; [7]", "value": 5, "unit": "%"},
      {"measurement": "growth inhibition", "setting": "[6]; [8]", "value": 19, "unit": "%"},
      {"measurement": "growth inhibition", "setting": "[6]; at 50.0 µM", "value": 7.35, "unit": "%"}
    ]},
    {"smiles": "CC(C)c1cccc(O)c1O", "values": [
      {"measurement": "growth inhibition", "setting": "[1]; [7]", "value": 7, "unit": "%"},
      {"measurement": "growth inhibition", "setting": "[1]; [8]", "value": 1, "unit": "%"},
      {"measurement": "growth inhibition", "setting": "[1]; at 50.0 µM", "value": "87.2% (active)"},
      {"measurement": "growth inhibition", "setting": "[2]; [7]", "value": -7, "unit": "%"},
      {"measurement": "growth inhibition", "setting": "[2]; [8]", "value": 14, "unit": "%"},
      {"measurement": "growth inhibition", "setting": "[2]; at 50.0 µM", "value": "89.4% (active)"},
      {"measurement": "growth inhibition", "setting": "[3]; [7]", "value": 9, "unit": "%"},
      {"measurement": "growth inhibition", "setting": "[3]; [8]", "value": 13, "unit": "%"},
      {"measurement": "growth inhibition", "setting": "[3]; at 50.0 µM", "value": "82.3% (active)"},
      {"measurement": "growth inhibition", "setting": "[4]; [7]", "value": 23, "unit": "%"},
      {"measurement": "growth inhibition", "setting": "[4]; [8]", "value": 38, "unit": "%"},
      {"measurement": "growth inhibition", "setting": "[4]; at 50.0 µM", "value": "86.3% (active)"},
      {"measurement": "growth inhibition", "setting": "[5]; [7]", "value": -1, "unit": "%"},
      {"measurement": "growth inhibition", "setting": "[5]; [8]", "value": 45, "unit": "%"},
      {"measurement": "growth inhibition", "setting": "[5]; at 50.0 µM", "value": "89.5% (active)"},
      {"measurement": "growth inhibition", "setting": "[6]; [7]", "value": -1, "unit": "%"},
      {"measurement": "growth inhibition", "setting": "[6]; [8]", "value": 4, "unit": "%"},
      {"measurement": "growth inhibition", "setting": "[6]; at 50.0 µM", "value": "86.9% (active)"}
    ]}
  ]
}
